In PubChem BioAssay (NCATS):
Results filed as inconclusive are left out. Active and inactive are the calls of the source. Unless noted, calls come from the whole dose curve; as a rule, active = well fitted curve in the direction sought with a large enough effect; inconclusive = small, poorly fitted or top-dose-only effect, or another doubt; inactive = no such curve, though single readings can be large; an effect the other way counts as inactive or inconclusive.

Key:
[1] = AP1 Signaling Pathway (AID 357; active = well fitted curve in either direction with a large enough effect, not every such curve was filed as active;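 note: ME-180 reporter cells stimulated with EGF at its EC50 level; % is set by controls: 0 for no effect and ±100 for the full control effect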); settings: ME-180 AP-1-bla reporter, EGF-induced, beta-lactamase ratio, 5 h; at 7.69 µM (top of the series) unless noted
How it was run: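 First, ME-180 AP-1-bla cells were cultured overnight at 37 °C in low-serum Opti-MEM. Next, titrated compounds with EC50 EGF were incubated 5 hours. Finally, CCF4 was added for 2.5 hours and the 460/530 nm ratio recorded.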

[2] = target: Cytochrome P450 1A2 (Homo sapiens) (UniProt P05177); assay: p450-cyp1a2 (AID 410; calls by dose curve; note: potency is the fitted concentration of half-maximal effect;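 for activity change, negative = inhibition: -100% = full effect of reference inhibitor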)
Chain of Cytochrome P450 1A2 (Homo sapiens) (P05177 whole entry, looked up): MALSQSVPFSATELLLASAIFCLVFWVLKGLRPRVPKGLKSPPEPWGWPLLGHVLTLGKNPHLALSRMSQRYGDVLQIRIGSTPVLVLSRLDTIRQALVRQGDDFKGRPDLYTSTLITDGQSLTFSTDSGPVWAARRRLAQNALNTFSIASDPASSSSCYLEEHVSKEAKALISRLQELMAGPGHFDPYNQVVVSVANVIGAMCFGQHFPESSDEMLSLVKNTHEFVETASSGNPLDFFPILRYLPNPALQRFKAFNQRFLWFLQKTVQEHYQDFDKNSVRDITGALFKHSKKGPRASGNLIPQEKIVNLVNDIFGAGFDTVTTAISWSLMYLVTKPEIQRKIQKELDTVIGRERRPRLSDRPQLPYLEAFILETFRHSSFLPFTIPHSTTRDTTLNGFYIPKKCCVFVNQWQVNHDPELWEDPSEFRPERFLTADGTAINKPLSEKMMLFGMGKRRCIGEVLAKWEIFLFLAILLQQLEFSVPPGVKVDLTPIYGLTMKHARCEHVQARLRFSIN
How it was run: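 Luminescent demethylation readout: Luciferin-ME (100uM, equal to Km) turned over by 20nM CYP1A2 for 60 min at room temperature after NADPH regeneration addition, following 10 min compound preincubation. Normalization used 57 uM furafylline as full inhibition.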

[3] = NFAT Signaling Pathway (AID 444; active = well fitted curve in either direction with a large enough effect, not every such curve was filed as active;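 note: carbachol stimulus at about its EC50 of 1 µM final; % is set by controls: 0 for no effect and ±100 for the full control effect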); settings: Jurkat NFAT-bla M1, carbachol, beta-lactamase ratio, 5 h; at 7.69 µM (top of the series) unless noted
How it was run: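 Jurkat cells with NFAT-driven β-lactamase reporter and co-expressed M1 receptor, stimulated with carbachol (final 1 uM, ~EC50), compound titration, 5 h at 37 °C. CCF4 loaded 1 h at RT; 460/530 nm ratio gave %activity and AC50.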

[4] = Stat Signaling Pathway (AID 446; active = well fitted curve in either direction with a large enough effect, not every such curve was filed as active;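 note: ME-180 cervical cancer cells given 40 pM IL-6 alongside compound; SIE-controlled beta-lactamase reporter measured as 460/530 nm FRET emission ratio; % is set by controls: 0 for no effect and ±100 for the full control effect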); settings: ME-180 (cervical carcinoma) SIE beta-lactamase reporter, IL-6 stimulated, 5 h; at 7.69 µM (top of the series) unless noted
How it was run: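 Normalization used AC90 stimulation (300 pM IL-6) and AC90 inhibition (125 nM pan-JAK inhibitor at 40 pM IL-6). The underlying signal is SIE-driven beta-lactamase in ME-180 cells after 5 h IL-6 exposure with compound.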

[5] = target: Glucocorticoid receptor (Homo sapiens) (UniProt P04150); assay: GR-GFP Redistribution (AID 450;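 active = compounds whose dose series gives a full or clear partial fitted curve of increased nuclear translocation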; note: potency is the fitted concentration of half-maximal effect); settings: U2OS GR-GFP nuclear translocation, laser cytometry, 2 h
Chain of Glucocorticoid receptor (Homo sapiens) (P04150 whole entry, looked up, the tested form may be a part): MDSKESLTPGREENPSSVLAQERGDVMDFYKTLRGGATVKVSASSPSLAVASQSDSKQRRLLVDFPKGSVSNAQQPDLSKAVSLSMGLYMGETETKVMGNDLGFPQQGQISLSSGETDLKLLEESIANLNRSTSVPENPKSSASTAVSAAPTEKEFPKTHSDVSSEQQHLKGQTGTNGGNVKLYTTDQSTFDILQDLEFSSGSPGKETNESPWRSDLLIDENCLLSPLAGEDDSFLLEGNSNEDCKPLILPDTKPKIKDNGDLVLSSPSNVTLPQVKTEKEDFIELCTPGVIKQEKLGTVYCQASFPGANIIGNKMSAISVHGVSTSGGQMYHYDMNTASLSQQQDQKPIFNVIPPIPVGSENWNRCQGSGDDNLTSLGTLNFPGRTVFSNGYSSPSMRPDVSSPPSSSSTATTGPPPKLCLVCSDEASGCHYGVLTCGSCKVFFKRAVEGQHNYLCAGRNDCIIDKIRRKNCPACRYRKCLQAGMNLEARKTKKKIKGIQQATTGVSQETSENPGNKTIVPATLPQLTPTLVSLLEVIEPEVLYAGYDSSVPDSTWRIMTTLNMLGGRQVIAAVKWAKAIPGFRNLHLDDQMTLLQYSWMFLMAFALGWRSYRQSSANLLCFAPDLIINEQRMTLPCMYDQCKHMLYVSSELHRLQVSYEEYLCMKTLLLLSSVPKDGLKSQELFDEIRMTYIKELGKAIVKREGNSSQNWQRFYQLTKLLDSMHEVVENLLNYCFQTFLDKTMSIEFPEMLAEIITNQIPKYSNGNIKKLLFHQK

[6] = target: Glucocorticoid receptor (Homo sapiens) (UniProt P04150); assay: GR-EFC Redistribution (AID 451; calls by dose curve; note: potency is the fitted concentration of half-maximal effect); settings: CHO-K1 GR-EFC translocation, beta-gal luminescence, 2 h
How it was run: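 CHO-K1 cells expressing nuclear EA and GR-ED fragments of b-gal; compounds titrated up to 46 uM final, 2 h at 37 C. GR nuclear translocation read as complemented b-gal luminescence after 1 h RT detection.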

[7] = target: 3',5'-cyclic-AMP phosphodiesterase 4B (Homo sapiens) (UniProt Q07343); assay: qHTS Assay for Inhibitors of PDE-IV (AID 607; active = well fitted activation curve with a large enough effect in the main read-out, with a control signal flat, not every such curve was filed as active; note: % of control where 0% means no effect)
Chain of 3',5'-cyclic-AMP phosphodiesterase 4B (Homo sapiens) (Q07343 whole entry, looked up): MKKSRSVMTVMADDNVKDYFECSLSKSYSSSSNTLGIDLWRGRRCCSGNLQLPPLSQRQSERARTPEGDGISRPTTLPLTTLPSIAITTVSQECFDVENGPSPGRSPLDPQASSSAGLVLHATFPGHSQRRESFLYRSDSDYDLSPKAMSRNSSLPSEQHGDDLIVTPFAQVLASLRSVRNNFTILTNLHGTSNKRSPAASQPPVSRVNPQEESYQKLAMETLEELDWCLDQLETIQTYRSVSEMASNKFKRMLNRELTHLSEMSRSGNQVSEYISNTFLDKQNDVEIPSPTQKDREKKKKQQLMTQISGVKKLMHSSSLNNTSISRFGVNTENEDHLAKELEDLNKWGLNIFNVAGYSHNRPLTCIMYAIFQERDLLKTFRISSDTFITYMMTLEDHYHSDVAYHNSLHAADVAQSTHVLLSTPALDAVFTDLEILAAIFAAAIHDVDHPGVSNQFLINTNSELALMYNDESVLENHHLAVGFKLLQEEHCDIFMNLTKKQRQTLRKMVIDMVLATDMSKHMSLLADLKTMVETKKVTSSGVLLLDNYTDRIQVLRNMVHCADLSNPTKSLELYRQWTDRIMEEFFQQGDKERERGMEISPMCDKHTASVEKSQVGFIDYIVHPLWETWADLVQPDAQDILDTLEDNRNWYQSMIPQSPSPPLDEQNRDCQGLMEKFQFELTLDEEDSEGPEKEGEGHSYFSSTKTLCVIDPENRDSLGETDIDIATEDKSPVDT
How it was run: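 HEK293 ACTOne cells with CNG channel (1000/well), endogenous PDE4; membrane potential dye, compounds up to 22.9 uM final. Fluorescence Ex 535/Em 590; RO 20-1724 (100 uM final) as reference.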

[8] = target: Cytochrome P450 3A4 (Homo sapiens) (UniProt P08684); assay: qHTS Assay for Activators of Cytochrome P450 3A4 (AID 885); note: nearly all actives have a fitted effect of over 65% in size
Chain of Cytochrome P450 3A4 (Homo sapiens) (P08684 whole entry, looked up): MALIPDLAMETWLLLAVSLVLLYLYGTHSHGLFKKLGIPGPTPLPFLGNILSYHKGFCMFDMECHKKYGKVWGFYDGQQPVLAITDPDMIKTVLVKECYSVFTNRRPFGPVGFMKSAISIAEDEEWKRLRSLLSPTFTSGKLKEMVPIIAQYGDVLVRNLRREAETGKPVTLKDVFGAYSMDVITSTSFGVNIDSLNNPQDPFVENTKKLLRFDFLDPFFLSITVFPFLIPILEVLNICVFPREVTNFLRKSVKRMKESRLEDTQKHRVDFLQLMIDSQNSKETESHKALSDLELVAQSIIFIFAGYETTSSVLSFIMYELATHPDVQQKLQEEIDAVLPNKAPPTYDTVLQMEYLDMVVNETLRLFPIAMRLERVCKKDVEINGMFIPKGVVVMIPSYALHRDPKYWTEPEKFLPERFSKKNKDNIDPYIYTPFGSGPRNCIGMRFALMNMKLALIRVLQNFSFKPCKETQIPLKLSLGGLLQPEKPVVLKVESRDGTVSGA
How it was run: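 Human CYP3A4 dealkylates Luciferin-PPXE to luciferin, which luciferase detection converts to light. Substrate was at its KM (25uM), buffer 200mM KPO4, reaction 60 min at RT.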

[9] = target: Guanine nucleotide-binding protein G(i) subunit alpha-1 (Homo sapiens) (UniProt P63096); assay: qHTS Assay for Inhibitors of RGS12 GoLoco Motif Activity (Green Fluorophore) (AID 879);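 note: 0% = labeled peptide with Gαi1 and full inhibition = labeled peptide alone without protein; negative values mean loss of peptide binding seen as reduced polarization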
Chain of Guanine nucleotide-binding protein G(i) subunit alpha-1 (Homo sapiens) (P63096 whole entry, looked up): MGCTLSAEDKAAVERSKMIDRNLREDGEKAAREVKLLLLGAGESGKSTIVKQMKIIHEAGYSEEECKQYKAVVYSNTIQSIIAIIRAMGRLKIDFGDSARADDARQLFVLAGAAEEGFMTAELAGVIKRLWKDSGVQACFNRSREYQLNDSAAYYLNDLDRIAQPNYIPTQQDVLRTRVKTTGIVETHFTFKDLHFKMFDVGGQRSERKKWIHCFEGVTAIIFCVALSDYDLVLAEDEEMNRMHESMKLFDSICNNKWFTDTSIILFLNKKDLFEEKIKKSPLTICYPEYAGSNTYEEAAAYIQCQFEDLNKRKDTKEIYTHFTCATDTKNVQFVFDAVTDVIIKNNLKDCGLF
How it was run: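 A drop in FITC polarization marked displacement of the FITC-tagged RGS12 GoLoco peptide (10 nM) from Gαi1 (50 nM). Compounds were incubated 10 min at room temperature in Tris pH 7.5 buffer containing 150 mM NaCl, 0.1 mM GDP and 0.05% NP40; unlabeled peptide titration served as control.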

[10] = qHTS Assay for Identification of Small Molecule Agonists for Thrombopoietin (TPO) Signaling Pathway (AID 917); note: % is set by controls: 0 for no effect and ±100 for the full control effect
How it was run: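 Quantitative HTS for pathway activators: compounds were pin-transferred onto IL-3-starved Ba/F3 cells expressing human TPO receptor, TPO was added at its EC50 (26 pM final), and after 24 hrs at 37 C reporter luciferase was measured.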

[11] = target: Muscarinic acetylcholine receptor M1 (Rattus norvegicus) (UniProt P08482); assay: qHTS Assay for Antagonists of Acetylcholine Muscarinic M1 Receptor: Measurement of IP-One Response (AID 944); note: nearly all actives have a fitted effect of over 75% in size
Chain of Muscarinic acetylcholine receptor M1 (Rattus norvegicus) (P08482 whole entry, looked up): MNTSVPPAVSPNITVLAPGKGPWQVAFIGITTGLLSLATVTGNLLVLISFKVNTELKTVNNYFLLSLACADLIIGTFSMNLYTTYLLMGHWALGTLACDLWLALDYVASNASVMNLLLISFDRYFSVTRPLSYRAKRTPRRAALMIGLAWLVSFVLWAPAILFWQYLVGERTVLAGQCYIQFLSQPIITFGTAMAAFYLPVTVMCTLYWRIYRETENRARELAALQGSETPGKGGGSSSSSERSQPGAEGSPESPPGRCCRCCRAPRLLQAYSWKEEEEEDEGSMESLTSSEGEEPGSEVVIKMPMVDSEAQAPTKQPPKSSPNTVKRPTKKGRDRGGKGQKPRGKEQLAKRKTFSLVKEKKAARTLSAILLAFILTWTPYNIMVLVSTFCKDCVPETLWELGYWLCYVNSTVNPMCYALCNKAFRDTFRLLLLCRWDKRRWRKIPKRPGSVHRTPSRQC
How it was run: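 IP1 accumulation measured via TR-FRET between d2-IP1 and Eu-cryptate anti-IP1 antibody after carbachol (200 nM, EC80) stimulation for 30 min; rat M1-transfected CHO cells received compound 10 min before agonist.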

[12] = target: Pyruvate kinase (Leishmania mexicana) (UniProt Q27686); assay: qHTS Validation Assay for Inhibitors of Leishmania Mexicana Pyruvate Kinase (AID 945);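 note: 0% = DMSO only neutral control wells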
Chain of Pyruvate kinase (Leishmania mexicana) (Q27686 2-499 E452W): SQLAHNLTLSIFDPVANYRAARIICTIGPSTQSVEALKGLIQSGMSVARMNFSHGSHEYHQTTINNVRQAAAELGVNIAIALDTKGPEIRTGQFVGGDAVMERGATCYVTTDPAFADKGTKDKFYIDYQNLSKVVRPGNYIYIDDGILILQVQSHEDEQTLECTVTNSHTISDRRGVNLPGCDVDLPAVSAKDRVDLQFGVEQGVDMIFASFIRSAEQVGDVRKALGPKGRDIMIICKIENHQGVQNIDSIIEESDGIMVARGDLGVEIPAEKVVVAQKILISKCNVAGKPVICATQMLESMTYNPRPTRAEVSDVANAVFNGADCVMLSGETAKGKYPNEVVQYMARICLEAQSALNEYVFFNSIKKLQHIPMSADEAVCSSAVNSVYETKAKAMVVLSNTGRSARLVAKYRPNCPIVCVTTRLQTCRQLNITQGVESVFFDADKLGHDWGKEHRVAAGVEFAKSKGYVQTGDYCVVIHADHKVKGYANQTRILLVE
How it was run: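 Compounds are tested as eight-point concentration series. Reactions contain 0.2 nM LmPYK E451W, 0.5 mM PEP, 0.1 mM ADP, 7 mM MgCl2 and 50 mM KCl at pH 7.2, run 1 h at room temperature, then read by PKLight luminescence.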

[13] = target: Pyruvate kinase PKM (Homo sapiens) (UniProt P14618); assay: qHTS Assay for Activators of Human Muscle Pyruvate Kinase (AID 954; active = well fitted curve in the direction sought with a large enough effect, not every such curve was filed as active;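 note: 0% = uninhibited enzyme and -100% = no enzyme or full thiadiazolimine inhibition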)
Chain of Pyruvate kinase PKM (Homo sapiens) (P14618 whole entry, looked up): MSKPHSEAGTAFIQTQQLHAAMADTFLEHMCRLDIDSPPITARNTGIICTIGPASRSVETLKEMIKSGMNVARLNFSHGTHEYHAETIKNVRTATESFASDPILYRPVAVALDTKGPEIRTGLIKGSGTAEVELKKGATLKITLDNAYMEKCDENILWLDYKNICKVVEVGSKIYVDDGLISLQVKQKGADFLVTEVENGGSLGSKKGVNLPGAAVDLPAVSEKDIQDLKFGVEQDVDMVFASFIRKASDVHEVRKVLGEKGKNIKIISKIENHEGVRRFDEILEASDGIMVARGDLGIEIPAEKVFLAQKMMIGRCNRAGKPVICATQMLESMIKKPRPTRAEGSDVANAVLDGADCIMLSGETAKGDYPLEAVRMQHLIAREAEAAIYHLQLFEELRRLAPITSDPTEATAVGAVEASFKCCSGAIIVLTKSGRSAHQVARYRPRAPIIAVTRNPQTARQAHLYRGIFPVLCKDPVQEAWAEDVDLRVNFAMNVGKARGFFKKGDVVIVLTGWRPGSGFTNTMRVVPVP
How it was run: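 Compound pinned into substrate mix (0.5 mM PEP, 0.1 mM ADP), then 0.1 nM PKM2 added; 1 h, RT. Stop/detection luciferase reagent added, luminescence read. Normalized to no-inhibition and no-enzyme or reference-inhibitor controls.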

[14] = target: Alpha-galactosidase (Coffea arabica) (UniProt Q42656); assay: Counterscreen for Glucocerebrosidase Inhibitors: qHTS Assay for Coffee Bean alpha-Galactosidase at pH 4.5 (AID 957);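 note: plate controls were enzyme alone for no effect and no enzyme for full effect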
How it was run: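 Fluorogenic qHTS at pH 4.5 (citrate buffer with Tween-20): 2 nM enzyme, 80 uM 4-MU-alpha-galactoside substrate, compound titrated 0.7 nM to 77 uM, 20 min room temperature. Glycine/NaOH stop; 4-MU read Ex 365/Em 440; Hill-equation AC50 against no-enzyme and enzyme controls.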

[15] = target: Alpha-galactosidase A (Homo sapiens) (UniProt P06280); assay: Counterscreen for Glucocerebrosidase Inhibitors: qHTS Assay for Human alpha-Galactosidase at pH 4.5 (AID 992); note: 0% is about no effect
Chain of Alpha-galactosidase A (Homo sapiens) (P06280 whole entry, looked up): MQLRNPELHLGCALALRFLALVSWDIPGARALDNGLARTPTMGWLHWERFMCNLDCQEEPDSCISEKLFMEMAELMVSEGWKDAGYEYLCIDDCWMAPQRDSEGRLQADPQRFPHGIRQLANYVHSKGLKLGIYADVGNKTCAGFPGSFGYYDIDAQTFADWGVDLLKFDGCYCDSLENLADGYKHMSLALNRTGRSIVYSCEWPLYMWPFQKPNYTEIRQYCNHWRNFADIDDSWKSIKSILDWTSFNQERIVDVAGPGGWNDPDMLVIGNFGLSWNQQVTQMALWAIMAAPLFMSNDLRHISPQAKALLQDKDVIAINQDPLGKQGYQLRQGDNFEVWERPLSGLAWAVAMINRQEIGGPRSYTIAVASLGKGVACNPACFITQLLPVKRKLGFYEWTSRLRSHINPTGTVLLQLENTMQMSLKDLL
How it was run: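 Steps: enzyme (2 nM final), then compound across 0.7 nM to 77 uM, then 80 uM fluorogenic galactopyranoside substrate; incubate 20 min at room temperature; quench at pH 10; measure fluorescence at 365/440 nm.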

[16] = target: alpha-glucosidase (Oryza sativa, rice) (UniProt Q653V4); assay: Counterscreen for Glucocerebrosidase Inhibitors: qHTS Assay for Rice alpha-Glucosidase at pH 5.0 (AID 997);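 note: 0% = full activity with enzyme and -100% = basal without enzyme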
How it was run: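 Endpoint fluorogenic assay at pH 5.0: compounds (0.7 nM to 77 uM) titrated against 4 nM rice enzyme and 400 uM 4-MU-alpha-glucoside for 20 min at room temperature; NaOH/glycine stop, read ex 365/em 440 nm, Hill-fitted AC50.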

[17] = target: Alpha-galactosidase (Coffea arabica) (UniProt Q42656); assay: Counterscreen for Glucocerebrosidase Inhibitors: qHTS Assay for Coffee Bean alpha-Galactosidase at pH 5.9 (AID 998);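 note: plate controls were uninhibited enzyme for no effect and no-enzyme basal signal for full effect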
How it was run: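 Enzyme 2 nM + cpd (0.7 nM–77 uM titration) + 4-MU-alpha-Gal 80 uM, pH 5.9 citrate/Tween-20, RT 20 min, NaOH/glycine stop pH 10, fluor 365/440. Normalized to no-enzyme and full-activity controls; Hill-fit AC50.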

[18] = target: Mitogen-activated protein kinase 10 (Mus musculus) (UniProt Q61831); assay: JNK3 AlphaScreen Assay (AID 530; active = well fitted curve in either direction with a large enough effect, not every such curve was filed as active)
How it was run: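 Activity was read by AlphaScreen after JNK3-containing HepG2 lysate (cytokine pre-activated) phosphorylated biotinylated GST-cJun with 10 uM ATP at room temperature. Phospho-Ser73 cJun antibody with Protein-A acceptor beads provided detection.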

[19] = target: Cytochrome P450 2D6 (Homo sapiens) (UniProt P10635); assay: qHTS Assay for Inhibitors and Substrates of Cytochrome P450 2D6 (AID 891);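 note: luciferin methyl ether substrate demethylated by CYP2D6 with NADPH regeneration; % is set by controls: 0 for no effect and ±100 for the full control effect; nearly all actives have a fitted effect of over 60% in size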
How it was run: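 Luminescent read-out of luciferin formed by 5 nM human CYP2D6 demethylating 30 uM Luciferin-ME EGE (Km level) over 60 min at room temperature after NADPH regeneration addition. Data normalized to full inhibition by 1.43 uM quinidine.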

O=C(C[C@H](c1ccccc1)c1c(O)c2ccccc2oc1=O)c1ccccc1
inactive: activity change, negative = inhibition [1] 2.29% | activity change, negative = inhibition [2] -12.6% [at 2.29 µM] | activity change, negative = inhibition [3] 11.4% | activity, negative = inhibition [4] -9.56% | Potency [5] > 46 µM | Potency [6] > 9.22 µM | outcome [7] | activity change, positive = activation [8] -30.1% [at 11.4 µM]

C[C@]12CC[C@H](O)CC1=CC[C@@H]1[C@H]2CC[C@]2(C)C(=O)CC[C@H]12
inactive: activity change, negative = inhibition [1] 1.1% [at 38 µM] | Potency [2] | activity change, negative = inhibition [3] 2.55% [at 38 µM] | activity, negative = inhibition [4] 3.87% [at 38 µM] | Potency [5] > 46 µM | Potency [6] > 46 µM | outcome [7] | outcome [9] | outcome [10] | Potency [11] | outcome [12] | outcome [13] | outcome [14] | outcome [15] | outcome [16] | outcome [17]

C[C@@H]1Cc2cc3c(cc2C(c2ccc(N)cc2)=NN1)OCO3
active: Potency [2] 5.01 µM
inactive: activity change, negative = inhibition [1] -10.9% [at 38 µM] | activity change, negative = inhibition [3] -10.6% [at 38 µM] | activity, negative = inhibition [4] 13.7% [at 38 µM] | Potency [5] > 46 µM | Potency [6] > 46 µM | outcome [7] | outcome [9] | Potency [8] | outcome [10] | Potency [11] | outcome [12] | outcome [13] | outcome [14] | outcome [15] | outcome [16] | outcome [17]

Oc1ccc2c3c1O[C@@H]1c4[nH]c5c(c4C[C@@]4(O)[C@@H](C2)N(CC2CC2)CC[C@]314)C[C@]1(O)[C@@H]2Cc3ccc(O)c4c3[C@@]1(CCN2CC1CC1)[C@H]5O4
inactive: activity change, negative = inhibition [1] -1.65% [at 38 µM] | Potency [2] | activity change, negative = inhibition [3] -8.04% [at 38 µM] | activity, negative = inhibition [4] -12.2% [at 38 µM] | Potency [5] > 46 µM | outcome [7] | outcome [9] | Potency [8] | outcome [10] | outcome [12] | outcome [13] | outcome [14] | outcome [15] | outcome [16] | outcome [17]

C[C@@]12CC[C@H]3[C@@H](CC=C4C[C@H](OS(=O)(=O)O)CC[C@]43C)[C@H]1CCC2=O
inactive: activity change, negative = inhibition [1] -6.95% [at 38 µM] | Potency [2] | activity change, negative = inhibition [3] -0.252% [at 38 µM] | activity, negative = inhibition [4] -15.3% [at 38 µM] | Potency [5] > 46 µM | Potency [6] > 46 µM | Potency [18] | outcome [7] | outcome [9] | outcome [10] | Potency [11] | outcome [12] | outcome [13] | outcome [14] | outcome [15] | outcome [16] | outcome [17]

N[C@H](Cn1oc(=O)[nH]c1=O)C(=O)O
inactive: activity change, negative = inhibition [1] 0.495% [at 38 µM] | Potency [2] | activity change, negative = inhibition [3] -2.78% [at 38 µM] | activity, negative = inhibition [4] 6.66% [at 38 µM] | Potency [5] > 46 µM | Potency [6] > 46 µM | Potency [18] | outcome [7] | Potency [19]

N[C@H](CCl)C(=O)O
inactive: activity change, negative = inhibition [1] 0.76% [at 38 µM] | Potency [2] | activity change, negative = inhibition [3] 14.9% [at 38 µM] | activity, negative = inhibition [4] -9.55% [at 38 µM] | Potency [5] > 46 µM | Potency [6] > 46 µM | Potency [18] | outcome [7] | outcome [9] | outcome [10] | outcome [12] | outcome [13] | outcome [14] | outcome [15] | outcome [16] | outcome [17]

COc1ccc2c(c1O)-c1cccc3c1[C@H](C2)N(C)CC3
active: Potency [2] 3.98 µM
inactive: activity change, negative = inhibition [1] -2.14% [at 38 µM] | activity change, negative = inhibition [3] -9.88% [at 38 µM] | activity, negative = inhibition [4] 28.1% [at 38 µM] | Potency [5] > 46 µM | Potency [6] > 46 µM | Potency [18] | outcome [7] | outcome [9] | Potency [8] | outcome [10] | Potency [11] | outcome [12] | outcome [13] | outcome [14] | outcome [15] | outcome [16] | outcome [17]

NCCc1ccc(S(=O)(=O)O)cc1[N+](=O)[O-]
inactive: activity change, negative = inhibition [1] -10.6% | Potency [2] | activity change, negative = inhibition [3] -27.3% | activity, negative = inhibition [4] 1.75% | Potency [5] > 46 µM | Potency [6] > 9.22 µM | activity change, negative = inhibition [18] 10.9% [at 11.4 µM] | outcome [7]

CCN(CC)c1ncnc2c1ncn2[C@@H]1O[C@@H](COP(=O)(O)OP(=O)(O)C(Br)(Br)P(=O)(O)O)[C@H](O)[C@@H]1O
inactive: activity change, negative = inhibition [1] 6.32% [at 38 µM] | Potency [2] | activity change, negative = inhibition [3] 8.54% [at 38 µM] | activity, negative = inhibition [4] -1.38% [at 38 µM] | Potency [6] > 46 µM | Potency [18] | outcome [7] | outcome [9] | outcome [10] | Potency [11] | outcome [12] | outcome [13] | outcome [14] | outcome [15] | outcome [16] | outcome [17]
